Source: PubChem BioAssay
Activity calls are given as the source filed them. The rule behind the calls is not given here.

What follows are molecules tested against Pantothenate synthetase (Mycobacterium tuberculosis (strain ATCC 25618 / H37Rv)) (UniProt P9WIL5) (assay: Coupled enzyme confirmation of inhibitors against recombinant Mtb PanC (AID 375;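 note: 0% = full reaction with vehicle and 100% = no enzyme background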)). Details: coupled enzyme assay; at 10 µM, active compounds read high.
Chain of Pantothenate synthetase (Mycobacterium tuberculosis (strain ATCC 25618 / H37Rv)) (P9WIL5 whole entry, looked up): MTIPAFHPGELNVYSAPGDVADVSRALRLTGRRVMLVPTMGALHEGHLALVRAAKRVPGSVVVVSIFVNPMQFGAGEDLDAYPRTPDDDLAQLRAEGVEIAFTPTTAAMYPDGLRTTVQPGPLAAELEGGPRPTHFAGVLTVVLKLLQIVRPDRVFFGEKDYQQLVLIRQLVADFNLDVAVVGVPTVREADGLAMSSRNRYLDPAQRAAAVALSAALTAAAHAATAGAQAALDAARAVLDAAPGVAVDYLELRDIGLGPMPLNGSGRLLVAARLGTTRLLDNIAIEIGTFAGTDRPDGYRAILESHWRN

Compound	inhibition
CN(C)c1ccc(CNC2CC(C)(C)NC(C)(C)C2)cc1	0% (inactive)
COc1ccc(OC)c(C2=NOC(C(=O)NCCN3CCOCC3)C2)c1 (configuration not stated)	0% (inactive)
COC(=O)C1=C(C)Nc2ncnn2C1c1ccc(C)o1 (configuration not stated)	0% (inactive)
CC1CCCN(c2ccc(C(=O)NCc3cccs3)cn2)C1 (configuration not stated)	1% (inactive)
CCOC(=O)N1CCN(C(=O)COc2cc(=O)n(C)c3ccccc23)CC1	0% (inactive)
COc1ccc(C2CC(c3cccc(C)c3)n3ncnc3N2)cc1 (configuration not stated)	0% (inactive)
CC(=O)CC(=O)Nc1ccccc1NC(C)=O	3% (inactive)
